This is an account of results in ChEMBL document CHEMBL3988442, “University of Dundee, Small-Polar-MMV Screening Library” (2021).

For some of these results: Measured potencies and affinities stand elsewhere.

Holding throughout (design): scale not given: direction of the effect not stated beside the values
In assay [1] the target is Protein translocase subunit SecA (Escherichia coli (strain K12)) (UniProt P10408). The assay is described as follows: Assay to Identify E. coli SecA ATPase Inhibitors. Conditions: 30 µM. Format: functional.
Assay [2] has as its target T1, Ubiquitin-activating enzyme e1, putative (Leishmania donovani (strain BPK282A1)) (UniProt E9BSI1).
T1 sequence (whole entry): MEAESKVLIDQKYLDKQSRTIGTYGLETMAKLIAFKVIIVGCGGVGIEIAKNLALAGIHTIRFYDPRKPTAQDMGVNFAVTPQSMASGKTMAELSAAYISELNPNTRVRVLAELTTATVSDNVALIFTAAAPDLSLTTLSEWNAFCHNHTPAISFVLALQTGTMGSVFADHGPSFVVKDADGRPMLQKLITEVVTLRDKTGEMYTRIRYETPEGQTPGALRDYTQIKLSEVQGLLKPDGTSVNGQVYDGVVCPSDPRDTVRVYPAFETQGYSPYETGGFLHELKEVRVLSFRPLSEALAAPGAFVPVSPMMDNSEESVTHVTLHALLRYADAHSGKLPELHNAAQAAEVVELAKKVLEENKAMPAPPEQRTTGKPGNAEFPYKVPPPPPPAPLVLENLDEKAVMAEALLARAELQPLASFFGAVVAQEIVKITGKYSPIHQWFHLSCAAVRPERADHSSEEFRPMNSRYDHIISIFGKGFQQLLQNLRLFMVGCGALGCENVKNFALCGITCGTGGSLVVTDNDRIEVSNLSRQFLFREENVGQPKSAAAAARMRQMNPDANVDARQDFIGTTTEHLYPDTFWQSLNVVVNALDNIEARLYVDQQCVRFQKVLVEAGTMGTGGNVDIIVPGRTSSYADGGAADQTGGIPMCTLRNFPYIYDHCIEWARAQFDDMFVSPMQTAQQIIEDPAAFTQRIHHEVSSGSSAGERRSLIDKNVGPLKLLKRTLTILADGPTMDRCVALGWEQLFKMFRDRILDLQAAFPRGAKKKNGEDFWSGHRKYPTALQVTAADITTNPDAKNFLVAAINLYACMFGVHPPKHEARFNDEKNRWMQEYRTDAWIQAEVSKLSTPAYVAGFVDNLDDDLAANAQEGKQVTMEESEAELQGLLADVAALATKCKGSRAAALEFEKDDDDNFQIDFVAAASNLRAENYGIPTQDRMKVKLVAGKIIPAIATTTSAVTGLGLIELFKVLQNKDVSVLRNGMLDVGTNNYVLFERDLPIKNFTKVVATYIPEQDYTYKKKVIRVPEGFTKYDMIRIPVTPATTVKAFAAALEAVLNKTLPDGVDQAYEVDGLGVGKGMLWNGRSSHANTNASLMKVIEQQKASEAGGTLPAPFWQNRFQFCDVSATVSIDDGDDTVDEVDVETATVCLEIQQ
The assay is described as follows: Leishmania donovani Ubiquitin Activating Enzyme (LdE1). Format: functional. To be noted: 30 µM.

Assay [3] deals with AMP-activated protein kinase, AMPK (Homo sapiens) (UniProt P54646+O43741+P54619+Q9UGJ0+Q9Y478+Q13131+Q9UGI9). Put plainly: AMP-dependent Kinase enzyme assay. An in vitro enzyme assay that detects ADP turnover that is directly proportional to AMPK activity. This uses naive AMPK that is activated during the assay with MK-8722. The format is functional. To be noted: 30 µM.
In assay [4] the target is Sialic acid-binding Ig-like lectin 9 (Homo sapiens) (UniProt Q9Y336). The assay is described as follows: Hs-Siglec9 ALPHAscreen SOP 20170721. To be noted: 10 µM.
For the next assay, the system named is Trypanosoma cruzi. The assay is described as follows: Trypanosoma cruzi phosphomannomutase and mannose-1-phosphate guanylyltransferase assay. Conditions: 10 µM. Format: functional.
For assay [5], the target named is T2, Arginase-2, mitochondrial (Homo sapiens) (UniProt P78540).
T2 sequence (whole entry): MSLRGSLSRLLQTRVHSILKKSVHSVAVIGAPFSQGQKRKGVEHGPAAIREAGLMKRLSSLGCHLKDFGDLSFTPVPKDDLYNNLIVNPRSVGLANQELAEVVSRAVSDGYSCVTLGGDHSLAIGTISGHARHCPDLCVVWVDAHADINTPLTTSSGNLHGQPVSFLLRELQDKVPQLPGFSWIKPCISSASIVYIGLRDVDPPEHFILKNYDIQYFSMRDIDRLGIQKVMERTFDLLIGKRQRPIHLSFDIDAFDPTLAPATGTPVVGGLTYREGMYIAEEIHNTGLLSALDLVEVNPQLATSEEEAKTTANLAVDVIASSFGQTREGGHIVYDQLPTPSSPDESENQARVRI
Put plainly: in vitro enzyme assay to detect the production of urea directly proportional to the activity of Arginase II. Also: in the data most compounds retested in dose-response had high values. Format: functional. Conditions: 33.3 µM.

The target in assay [6] is T3, Proteasome subunit beta (Trypanosoma cruzi) (UniProt O96673).
T3 sequence (whole entry): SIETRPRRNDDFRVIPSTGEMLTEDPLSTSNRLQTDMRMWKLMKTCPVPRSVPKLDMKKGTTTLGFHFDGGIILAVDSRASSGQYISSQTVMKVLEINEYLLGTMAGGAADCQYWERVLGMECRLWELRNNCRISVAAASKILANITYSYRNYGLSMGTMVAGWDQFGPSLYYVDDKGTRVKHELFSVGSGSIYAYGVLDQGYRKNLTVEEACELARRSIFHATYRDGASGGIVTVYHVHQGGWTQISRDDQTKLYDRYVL
The assay is described as follows: Trypanosoma cruzi proteasome chymotrypsin-like activity (TcProtChymo) assay. Also: in the data most compounds retested in dose-response had high values. To be noted: 9.37 µM. The format is functional.

Another assay is filed under the species Homo sapiens. The assay is described as follows: To identify inhibition of the IFN signalling (Jak-Stat) pathway via expression of an eGFP reporter gene under the control of an IFN-stimulated response element (ISRE) containing MxA promoter. The format is functional. Conditions: 30 µM.
Assay [7] concerns the target T4, Tyrosyl-tRNA synthetase, putative (Trypanosoma cruzi (strain CL Brener)) (UniProt Q4DSP6).
T4 sequence (whole entry): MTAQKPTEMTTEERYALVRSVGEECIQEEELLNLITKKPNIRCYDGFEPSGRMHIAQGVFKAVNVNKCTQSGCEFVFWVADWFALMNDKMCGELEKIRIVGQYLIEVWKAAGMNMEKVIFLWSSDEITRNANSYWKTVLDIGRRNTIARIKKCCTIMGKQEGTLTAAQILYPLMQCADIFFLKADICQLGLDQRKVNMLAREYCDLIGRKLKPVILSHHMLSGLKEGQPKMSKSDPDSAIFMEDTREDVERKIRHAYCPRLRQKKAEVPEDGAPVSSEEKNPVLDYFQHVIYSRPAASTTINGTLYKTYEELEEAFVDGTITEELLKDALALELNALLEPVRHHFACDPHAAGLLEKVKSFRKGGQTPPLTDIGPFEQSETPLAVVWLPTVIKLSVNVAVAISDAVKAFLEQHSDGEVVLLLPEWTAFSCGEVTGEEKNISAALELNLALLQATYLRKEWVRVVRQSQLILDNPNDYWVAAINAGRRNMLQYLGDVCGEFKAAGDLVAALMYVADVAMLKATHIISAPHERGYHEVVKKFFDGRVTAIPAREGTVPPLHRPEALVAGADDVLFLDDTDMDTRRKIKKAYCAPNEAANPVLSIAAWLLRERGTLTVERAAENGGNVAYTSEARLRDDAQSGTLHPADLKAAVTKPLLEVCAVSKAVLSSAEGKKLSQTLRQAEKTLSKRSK
Put plainly: Trypanosoma cruzi tyrosyl tRNA synthetase (TcYRS) _High Tyrosine SOP. Also: in the data most compounds retested in dose-response had high values. The format is functional. Conditions: 30 µM.

Assay [8] deals with T4, Tyrosyl-tRNA synthetase, putative (Trypanosoma cruzi (strain CL Brener)). Put plainly: Trypanosoma cruzi tyrosyl tRNA synthetase (TcYRS) SOP. Format: functional. Conditions: 30 µM.
In assay [9] the target is Chromo domain-containing protein 1 (Saccharomyces cerevisiae (strain ATCC 204508 / S288c) (Baker's yeast)) (UniProt P32657). The assay is described as follows: ScCHD-1 Enzyme Inhibition Assay. Also: in the data most compounds retested in dose-response had high values. The format is functional. Conditions: 30 µM.
Sequence of Chromo domain-containing protein 1 (Saccharomyces cerevisiae (strain ATCC 204508 / S288c) (Baker's yeast)) (P32657 whole entry, the tested form may be a part): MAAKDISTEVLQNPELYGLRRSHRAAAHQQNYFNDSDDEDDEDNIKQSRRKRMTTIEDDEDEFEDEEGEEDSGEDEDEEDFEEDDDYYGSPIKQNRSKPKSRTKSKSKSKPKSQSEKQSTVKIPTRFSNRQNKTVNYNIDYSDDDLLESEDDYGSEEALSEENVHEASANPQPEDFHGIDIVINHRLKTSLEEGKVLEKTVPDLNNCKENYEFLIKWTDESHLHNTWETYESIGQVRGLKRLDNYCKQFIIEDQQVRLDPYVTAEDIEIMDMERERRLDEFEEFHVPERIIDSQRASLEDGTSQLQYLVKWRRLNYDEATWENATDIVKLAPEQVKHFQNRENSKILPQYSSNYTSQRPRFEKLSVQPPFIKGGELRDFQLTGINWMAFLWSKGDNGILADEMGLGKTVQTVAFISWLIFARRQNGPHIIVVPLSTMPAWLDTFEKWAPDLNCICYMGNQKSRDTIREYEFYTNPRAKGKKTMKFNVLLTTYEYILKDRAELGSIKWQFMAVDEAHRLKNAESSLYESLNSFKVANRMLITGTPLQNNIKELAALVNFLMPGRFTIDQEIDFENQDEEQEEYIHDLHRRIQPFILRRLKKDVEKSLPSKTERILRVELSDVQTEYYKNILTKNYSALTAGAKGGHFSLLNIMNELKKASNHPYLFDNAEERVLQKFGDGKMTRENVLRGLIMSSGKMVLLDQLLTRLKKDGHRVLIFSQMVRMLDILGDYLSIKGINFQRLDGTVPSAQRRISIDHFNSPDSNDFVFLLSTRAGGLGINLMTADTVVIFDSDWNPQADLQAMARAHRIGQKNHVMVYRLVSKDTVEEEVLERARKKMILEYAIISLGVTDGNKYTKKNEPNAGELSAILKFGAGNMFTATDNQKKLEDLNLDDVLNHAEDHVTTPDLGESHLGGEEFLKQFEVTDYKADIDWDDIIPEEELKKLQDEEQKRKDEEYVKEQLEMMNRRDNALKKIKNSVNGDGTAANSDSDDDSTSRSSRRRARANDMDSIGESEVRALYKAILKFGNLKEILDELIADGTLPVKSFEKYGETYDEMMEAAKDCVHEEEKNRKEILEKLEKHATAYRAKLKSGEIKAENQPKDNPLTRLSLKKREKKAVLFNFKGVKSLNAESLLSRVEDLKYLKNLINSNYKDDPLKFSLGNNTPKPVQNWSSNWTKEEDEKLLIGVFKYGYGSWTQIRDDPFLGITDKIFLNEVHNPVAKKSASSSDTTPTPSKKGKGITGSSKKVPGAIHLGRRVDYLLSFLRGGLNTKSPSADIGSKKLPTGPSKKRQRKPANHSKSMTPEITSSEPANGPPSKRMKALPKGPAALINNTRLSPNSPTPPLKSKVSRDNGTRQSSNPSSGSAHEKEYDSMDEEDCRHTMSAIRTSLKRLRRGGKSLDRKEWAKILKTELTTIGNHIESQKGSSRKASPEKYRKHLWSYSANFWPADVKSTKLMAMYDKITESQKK

Sequence of Protein translocase subunit SecA (Escherichia coli (strain K12)) (P10408 whole entry): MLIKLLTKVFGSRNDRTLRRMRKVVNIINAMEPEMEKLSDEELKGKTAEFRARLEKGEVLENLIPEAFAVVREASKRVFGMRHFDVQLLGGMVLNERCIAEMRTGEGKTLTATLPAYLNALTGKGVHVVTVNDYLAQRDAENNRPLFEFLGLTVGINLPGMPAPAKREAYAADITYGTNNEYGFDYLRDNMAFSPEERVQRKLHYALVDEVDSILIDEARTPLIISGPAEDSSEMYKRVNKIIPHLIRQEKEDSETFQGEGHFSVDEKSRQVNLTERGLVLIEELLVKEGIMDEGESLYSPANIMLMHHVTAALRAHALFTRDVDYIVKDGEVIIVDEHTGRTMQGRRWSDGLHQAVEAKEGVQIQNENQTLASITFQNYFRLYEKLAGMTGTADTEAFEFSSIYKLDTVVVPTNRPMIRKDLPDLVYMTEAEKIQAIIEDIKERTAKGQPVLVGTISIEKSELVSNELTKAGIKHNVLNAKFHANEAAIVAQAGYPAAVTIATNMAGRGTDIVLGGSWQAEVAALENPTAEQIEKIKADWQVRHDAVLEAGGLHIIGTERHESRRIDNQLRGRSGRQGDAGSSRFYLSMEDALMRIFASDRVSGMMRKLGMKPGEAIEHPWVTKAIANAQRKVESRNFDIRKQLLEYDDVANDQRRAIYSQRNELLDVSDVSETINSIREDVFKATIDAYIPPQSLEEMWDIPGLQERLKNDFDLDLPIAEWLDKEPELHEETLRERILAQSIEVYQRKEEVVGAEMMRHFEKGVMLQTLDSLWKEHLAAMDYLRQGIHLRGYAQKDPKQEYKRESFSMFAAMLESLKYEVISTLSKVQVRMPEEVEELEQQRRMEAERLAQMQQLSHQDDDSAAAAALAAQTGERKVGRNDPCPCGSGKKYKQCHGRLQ
Sequence of Sialic acid-binding Ig-like lectin 9 (Homo sapiens) (Q9Y336 whole entry): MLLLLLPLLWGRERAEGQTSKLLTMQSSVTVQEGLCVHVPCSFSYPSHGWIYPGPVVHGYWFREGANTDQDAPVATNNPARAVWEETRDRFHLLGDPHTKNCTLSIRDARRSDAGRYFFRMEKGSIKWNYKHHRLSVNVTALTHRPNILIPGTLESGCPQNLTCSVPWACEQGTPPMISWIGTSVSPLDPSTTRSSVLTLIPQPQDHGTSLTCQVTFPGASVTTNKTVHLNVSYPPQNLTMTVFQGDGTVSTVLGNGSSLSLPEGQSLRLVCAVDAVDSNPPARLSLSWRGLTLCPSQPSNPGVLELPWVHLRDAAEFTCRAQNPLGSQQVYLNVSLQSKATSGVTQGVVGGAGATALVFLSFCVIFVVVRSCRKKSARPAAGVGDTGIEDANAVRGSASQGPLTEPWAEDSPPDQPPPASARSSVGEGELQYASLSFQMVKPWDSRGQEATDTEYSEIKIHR

`CCc1cccc(N2CCC(NC(=O)c3cc[nH]n3)CC2)c1`: the Percent Effect in assay [1] was -4.19%; in assay [2] it was 6.33%; in assay [3] it was 8.15%; in assay [4] it was -6.72%; with Trypanosoma cruzi, -3.59%; in assay [5], -5.38%. Moreover, the Percent Effect is 11.2% in [6]; 28.6% in the assay filed under Homo sapiens; 2.08% in [7]; 5.06% in [8]; -20.9% in assay [9].
For `Cc1nsc(C(=O)N2CCc3ccccc3C2)n1`, the Percent Effect in assay [1] was -7.16%; in [2], 13%; in assay [3], -4.33%; in [4], -9.01%; with Trypanosoma cruzi it was 4.44%; in [5], -1.94%. Further, the Percent Effect in [6] is 5.22%; in the assay filed under Homo sapiens, 3.35%; in assay [7], 3.17%; in assay [8], 8.97%; in [9], -9.64%.
Take `COc1cccc2c1OCC(CNC(=O)CNC(N)=O)C2` (stereo unspecified): the Percent Effect in [1] was -5.81%; in [2] it was 10.8%; in assay [3], -3.03%; in assay [4] it was 22.4%; with Trypanosoma cruzi, 7.33%; in [5], 1.24%. Moreover, the Percent Effect in assay [6] is 4.72%; in the assay listed under Homo sapiens, -5.45%; in [7], 5.38%; in [8], 13.6%; in assay [9] it was -9.37%.
Turning to `CCc1nc(CN2CCN(C(=O)COCc3ccccc3)CC2)no1`, the Percent Effect in assay [1] was -6.48%; in assay [2], 8.11%; in assay [3], -6.87%; in [4] it was 35%; in the assay on Trypanosoma cruzi it was 4.4%; in assay [5], 25.1%. Also, the Percent Effect in [6] was 10.7%; in the assay filed under Homo sapiens it was -6.99%; in [7] it was 2.15%; in assay [8], 8.64%; in [9], -11.6%.
For the compound `O=C(c1ccccn1)N1Cc2nccn2CC(COc2cccnc2)C1` (stereo unspecified), the Percent Effect in assay [1] is 0.812%; in assay [2], 13.3%; in [3], 0.132%; in assay [4], 2.56%; with Trypanosoma cruzi it was -0.193%; in [5], -54.7%. In addition, the Percent Effect in assay [6] was 4.96%; in the assay filed under Homo sapiens it was 20.5%; in [7], 4.17%; in assay [8], 15%; in assay [9] it was -4.96%.
With `COc1ccc(C(C(=O)O)N2CCCN(C3CCCCC3)CC2)cn1` (stereo unspecified), the Percent Effect was -1.53% in assay [1]; 13.5% in assay [2]; -8.59% in assay [3]; 8.33% in assay [4]; 6.55% with Trypanosoma cruzi; -6.2% in assay [5]. Besides, the Percent Effect was 15.5% in [6]; -5.05% in the assay filed under Homo sapiens; 2.15% in assay [7]; 21% in [8]; -12.3% in [9].
Consider `Cn1cnnc1CNC(=O)Nc1cc(C(F)(F)F)c[nH]c1=O`, for which the Percent Effect in assay [1] is -4.28%; in assay [2], 7.89%; in assay [3], -0.726%; in assay [4], 8.28%; with Trypanosoma cruzi it was 1.5%; in assay [5], -0.383%. Also, the Percent Effect in assay [6] is 3.84%; in the assay listed under Homo sapiens, 2.52%; in [7] it was 2.45%; in [8] it was 7.32%; in assay [9], -7.82%.
Take `CCN(Cc1nc2c(cnn2C)c(=O)[nH]1)Cc1cccs1`: the Percent Effect in [1] was -4.13%; in assay [2], 15.6%; in assay [3] it was -1.29%; in assay [4], -13.1%; with Trypanosoma cruzi, 4.6%; in [5] it was -10.3%. Further, the Percent Effect is 15.3% in assay [6]; -0.846% in the assay listed under Homo sapiens; 7.62% in assay [7]; 25.9% in assay [8]; -21.1% in assay [9].
As for `Cc1cc(NC(=O)NCc2cccnc2OC(C)C)n(C)n1`, the Percent Effect in assay [1] was -2.88%; in assay [2] it was 8.86%; in assay [3], 1.26%; in assay [4], 3.66%; with Trypanosoma cruzi, 0.103%; in [5], -1.07%. For the same compound, the Percent Effect in assay [6] was 19.4%; in the assay filed under Homo sapiens it was 4.52%; in assay [7], 3.12%; in [8], 12.7%; in assay [9], -22.1%.
In the case of `CS(=O)(=O)CCC(=O)N1CCC2(CCCN(C3CCOCC3)C2=O)C1` (stereo unspecified), the Percent Effect is 0.12% in assay [1]; 8.22% in assay [2]; -3.26% in assay [3]; 6.39% in [4]; 1.19% with Trypanosoma cruzi; -3.19% in assay [5]. The Percent Effect was 12.6% in assay [6]; -2.62% in the assay listed under Homo sapiens; 6.25% in assay [7]; 13.6% in assay [8]; -3.06% in assay [9].
`Cc1nn(C(C)C)c(C)c1NC(=O)c1ccccc1`: the Percent Effect in [1] was -2.77%; in [2], 2.74%; in assay [3], -0.803%; in assay [4], 6.74%; in the assay on Trypanosoma cruzi it was 4.17%; in [5], -2.4%. Besides, the Percent Effect is 14.5% in [6]; -0.0619% in the assay filed under Homo sapiens; 7.29% in [7]; -3.7% in assay [8]; -1.66% in [9].
